Screens from PubChem.
SKKanGAS inh: inhibitors of SKKanGAS S. pyogenes growth in kanamycin (SK-promoter or general growth effect); inhibition, % at 7.5 µM; BacTiter-Glo, 6 h; 1.3% of 300,000 active; AID 1662;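 active = mean replicate score, as percent of positive control median, at least 50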;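 note: strain carries kanamycin resistance gene driven by streptokinase promoter and grows in 40 µg/ml kanamycin; loss of luminescence reflects streptokinase promoter inhibition or plain growth inhibition; 0% = median of DMSO wells and 100% = positive control at its reference dose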
tim23-1 inh: tim23-1 yeast growth inhibition; S. cerevisiae tim23-1 growth, BacTiter-Glo luminescence, 24 h; inhibition, % at 20 µM; 1.3% of 330,000 active; AID 463212;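 active = growth inhibition of the mutant yeast at or above 50%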;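 note: temperature-sensitive mutant grown at 25 °C; plate controls were DMSO-treated mutant yeast for no effect and medium wells lacking yeast for full effect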
ATG4B inhibitor: inhibitors of human ATG4B cysteine protease; 0.51% of 340,000 active; inhibition, % at 8.33 µM; Q9Y4P1; ATG4B cleavage of LC3-PLA2, NBD-HPC fluorescence, 1 h; AID 504462; in the data active = inhibition above about 40%
Target sequence (Q9Y4P1 whole entry, looked up): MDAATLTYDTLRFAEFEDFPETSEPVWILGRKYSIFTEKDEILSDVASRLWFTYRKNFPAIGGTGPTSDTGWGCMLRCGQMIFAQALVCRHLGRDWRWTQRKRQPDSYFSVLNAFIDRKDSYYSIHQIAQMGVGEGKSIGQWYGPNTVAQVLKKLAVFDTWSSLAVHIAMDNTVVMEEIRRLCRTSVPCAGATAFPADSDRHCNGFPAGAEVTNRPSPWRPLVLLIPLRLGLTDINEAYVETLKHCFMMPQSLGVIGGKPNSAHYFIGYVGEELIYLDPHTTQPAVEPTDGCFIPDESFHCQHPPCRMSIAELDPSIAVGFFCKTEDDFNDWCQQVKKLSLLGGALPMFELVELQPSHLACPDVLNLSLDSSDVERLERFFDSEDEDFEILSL
PfHsp90 set2: inhibits growth of yeast expressing Plasmodium falciparum Hsp90 | S. cerevisiae expressing PfHsp90, BacTiter-Glo ATP, 48 h; yeast lacking PDR1 and PDR3 efflux regulators | inhibition, % at 9.4 µM | 0.32% of 310,000 active | AID 504621;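 active = every replicate shows inhibition above about 80%, whatever the replicate mean, limit read from the data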;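 note: 0% = DMSO neutral controls and 100% = 20 µM radicicol positive controls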
TIM10 inh: inhibits growth of TIM10 yeast strain | S. cerevisiae TIM10 strain growth, BacTiter-Glo luminescence, 24 h | 1.4% of 330,000 active | inhibition, % at 10 µM | AID 463195;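 active = inhibition of 40% or more at the single tested concentration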;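 note: wild-type TIM10 isogenic control strain grown at permissive 25 °C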
tim10-1 inh: growth inhibitors of tim10-1 mutant yeast; AID 463190; S. cerevisiae tim10-1 ts strain growth, BacTiter-Glo, 24 h; inhibition, % at 20 µM; 2.2% of 330,000 active;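 active = inhibition of at least 40%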;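 note: mutant grown at 25 °C; 0% = DMSO wells with yeast and 100% = wells holding no yeast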
tim10-1 conf: confirmation of tim10-1 mutant yeast growth inhibitors. shares compounds with tim10-1 inh. 56% of 7,400 active. AID 463213. S. cerevisiae tim10-1 ts strain growth, BacTiter-Glo, 24 h. inhibition, % at 20 µM;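 active = inhibition of yeast growth at or above a set limit in either of two repeat tests at 20 µM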;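 note: tim10-1 mutant grown at permissive 25 °C to find synthetic lethal compounds; 0% = DMSO yeast wells and 100% = medium wells without yeast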
* hit, by the source's call; . = no result given. This is a sample that favours compounds with a hit; in the whole collection about 4.7% have one here.

SMILES	SKKanGAS inh	tim23-1 inh	ATG4B inhibitor	PfHsp90 set2	TIM10 inh	tim10-1 inh	tim10-1 conf
CCc1c(C)c2cc(Cl)c(O)c(CN3CCCCC3)c2oc1=O	4	6	8	24	-1	-6	.
CC(C)C(=O)N1CCN(c2ccccc2NC(=S)NC(=O)/C=C/c2ccco2)CC1	.	5	-1	-2	-18	-1	.
N#Cc1ccc(C(=O)N(Cc2ccccc2)c2ccccc2)cc1	6	26	-4	11	19	29	.
CS/C(=C\[N+](=O)[O-])Nc1ccc(F)cc1	-11	14	15	-7	18	19	.
O=C(Cc1coc2ccc3ccccc3c12)N1CCN(c2ncccn2)CC1	6	31	-9	.	20	43*	24
Cc1cnc(C(=O)OCC(=O)N(Cc2ccccc2)C(C)C)cn1	.	-1	-3	8	-9	4	.
COc1ccc(C2=NN(C(C)=O)CC2c2cccc([N+](=O)[O-])c2)cc1 (stereo not given)	-8	34	-7	-6	4	43*	-11
COc1ccc(CN(C)S(=O)(=O)c2nnc(NC(=O)c3cccc(OC)c3)s2)cc1	41	17	-5	-25	9	21	.
O=[N+]([O-])c1cc(Cl)ccc1Sc1cccc2cccnc12	9	22	-7	-6	31	28	.
CSc1ccc(C(C(C(=O)c2cccs2)N2CCOCC2)N2CCOCC2)cc1 (stereo not given)	-1	13	-11	9	0	25	.
O=C(c1ccco1)c1cn(CC(=O)N2CCCCCC2)c2ccccc12	1	16	14	11	-25	25	.
N#Cc1c(-c2cccs2)cc(-c2cccnc2)nc1N	5	37	-9	-6	26	43*	29
O=C(CSc1nnc(-c2ccc(C(F)(F)F)cn2)o1)Nc1ccccc1Cl	-17	-7	-2	37	-14	-4	.
Cc1nn(-c2ccccc2)c(Cl)c1/C=N/NS(=O)(=O)c1ccc(Br)cc1	1	45	-20	-12	-2	42*	30
COc1cc(OC)nc(NC(=S)NC(=O)c2ccccc2)n1	10	5	-4	-4	8	19	.
COc1ccc(-c2nnc(COc3ccc4ccccc4c3)o2)cc1OC	-10	-3	-10	-36	6	43*	12
COc1ccc(S(=O)(=O)NCc2ccccn2)c(C)c1C	-1	2	1	-33	1	-3	.
CCc1ccc(-c2csc(NC(=O)C3CC(=O)N(c4ccc5c(c4)OCCO5)C3)n2)cc1 (stereo not given)	28	23	-6	-22	25	47*	27
CN1CCN(c2nc(-c3ccccc3)c3cc(Cl)ccc3n2)CC1	3	26	-4	-109	37	42*	18
COc1cc(OC)c2c3c(c(C4CCCCC4)nc2c1)CCC3	17	20	-3	-5	8	52*	30*
CC(C)(C)c1ccc(-c2nnc(SCC(=O)Nc3sc4c(c3C#N)CCCC4)o2)cc1	13	7	-5	12	-9	8	.
Cc1cccc(C)c1NC(=S)N(Cc1ccccc1)Cc1cccs1	2	34	3	-39	24	42*	39*
O=C1CC(N2CCCN(C3CC(=O)N(c4ccc(F)cc4)C3=O)CC2)C(=O)N1c1ccc(F)cc1 (stereo not given)	-14	36	-5	8	22	47*	42*
CSc1cccc(NC(=S)N2CCC(c3ccccc3)C2)c1 (stereo not given)	4	34	0	12	31	48*	28
O=C(c1cn(-c2ccccc2)nc1-c1ccncc1)n1nnc2ccccc21	-1	40	1	-15	27	53*	39*
O=C(CSc1nc2ccccc2c(=O)n1-c1ccccc1)N1CCC1	7	15	-7	2	1	13	.
CCCSc1nc(C)cc(=O)[nH]1	4	18	-3	1	12	3	.
FC(F)(F)c1ccc(NC(=S)NC2CCCCC2)cc1	16	36	10	-4	36	43*	38*
